Screens: PubChem BioAssay, National Center for Advancing Translational Sciences (NCATS)
MARV entry inh = Marburg virus entry inhibition. Marburg virus pseudotyped entry inhibition, cell reporter. Potency, µM (series often up to 37.8 µM), actives largely listed as inhibitors. 300,000 compounds, 1.8% hits. AID 540276; calls by dose curve; tested in HEK293 cells
Pf growth 48h = P. falciparum growth inhibition at 48 hours (one generation). P. falciparum luciferase growth in erythrocytes, 48 h. Potency, µM (top dose mostly 28.7 µM), actives largely listed as inhibitors. 310,000 compounds, 5.9% hits
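Luciferase-expressing P. falciparum in infected erythrocytes (2% hematocrit, 0.1% parasitemia final) in RPMI 1640/0.5% Albumax were exposed to compound for 48 hours at 37 C, 5% CO2; growth read as luminescence.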
CHX counter = affects cycloheximide protein synthesis inhibition readout, counter-screen; cell reporter, cycloheximide protein synthesis inhibition counterscreen; max response, %; 300,000 compounds, 12% hits; in the data active means max response mostly above about 13%, no sharp cut-off; inactive means mostly below about 14%; further: read at 38.3 µM for the half of the compounds with a filed dose
Shiga inhibitor = blocks Shiga toxin action in Vero cells | Vero cells, Shiga toxin protein synthesis inhibition reporter | inhibition, % at 38.7 µM | 290,000 compounds, 9.2% hits; in the data active means inhibition mostly above about 28%, no sharp cut-off; inactive means mostly below about 43%
Pf growth 96h = P. falciparum growth inhibition at 96 hour, primary screen for plastid delayed-death inhibitors | Potency, µM (titrated, usually from 28.7 µM), actives largely listed as inhibitors | P. falciparum luciferase reporter growth, 96 h | 320,000 compounds, 6.9% hits
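Erythrocytes infected with luciferase-expressing P. falciparum were dispensed at 2% hematocrit and 0.05% parasitemia (final), then incubated with compounds 96 hours at 37 C in 5% CO2. Luminescence after detection reagent addition reported growth.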
Lassa entry inh = Lassa virus entry inhibition. Lassa virus pseudotype entry inhibition, cell reporter. Potency, µM (titrated, usually from 37.9 µM), most hits filed as inhibitors. 300,000 compounds, 1.2% hits. AID 540256; calls by dose curve; tested in HEK293 cells; further: nearly all actives have a fitted effect of over 50% in size
Hits are given with their value. An excerpt weighted towards active compounds, which were near 19% of everything screened. Unless noted, the call rests on the fitted dose curve; in most records, active means well fitted inhibition curve with a large enough effect; inconclusive means small, poorly fitted or top-dose-only effect, or another doubt; inactive means no such curve, though single readings can be large or run the other way.

CC1CN=C(Nc2ccc(F)cc2)S1 (centres undefined) was read as MARV entry inh inactive, Pf growth 48h inactive, CHX counter inactive, Shiga inhibitor inactive, Pf growth 96h inactive and Lassa entry inh inactive.
For C/C(CC(=O)N1CCN(C=O)CC1)=N\NC(=O)c1cccc([N+](=O)[O-])c1 the results were MARV entry inh inactive, Pf growth 48h inactive, CHX counter inactive, Shiga inhibitor inactive, Pf growth 96h inactive and Lassa entry inh inactive.
For COc1ccc(OC)c(CNC(=O)c2ccc(C)c(NC(=O)C3=C(C)OCCS3)c2)c1 the results were Pf growth 48h inactive, CHX counter inactive, Shiga inhibitor inactive and Pf growth 96h inconclusive.
COc1ccc(CCC(=O)Nc2cccc(S(=O)(=O)N3CCCCCC3)c2)cc1OC was read as Pf growth 48h 10.4µM and Pf growth 96h inconclusive.
For COC(=O)c1ccc(-c2nc3ccccc3[nH]2)cc1 the results were MARV entry inh 1.8µM, Pf growth 48h inactive, CHX counter 63, Shiga inhibitor active, Pf growth 96h inactive and Lassa entry inh 7.3µM.
For Nc1ccc(C(=O)OCCc2ccccc2)cc1 the results were Pf growth 48h inactive and Pf growth 96h inactive.
Cc1nc(NS(=O)(=O)c2ccccc2)sc1NC(=O)Nc1ccc(Cl)cc1 was read as Pf growth 48h inconclusive, CHX counter inactive, Shiga inhibitor inactive and Pf growth 96h inactive.
Screening O=C(Nc1ccccc1[N+](=O)[O-])C1(c2ccccc2)CCOCC1 returned MARV entry inh inconclusive, Pf growth 48h inactive, CHX counter inactive, Shiga inhibitor inactive, Pf growth 96h inactive and Lassa entry inh inactive.
For CCC(C)(C)NC(=O)CN(C(=O)CCC(=O)Nc1nccs1)c1ccc2c(c1)OCCO2 the results were MARV entry inh inactive, Pf growth 48h inconclusive, CHX counter 51, Shiga inhibitor 57, Pf growth 96h inactive and Lassa entry inh inactive.
Screening Cn1c(=Nc2ccccc2)sc2ccccc21 returned MARV entry inh inactive, Pf growth 48h inactive, CHX counter 36.3, Shiga inhibitor inactive and Lassa entry inh inconclusive.
Screening O=c1[nH]c(=O)n(Cc2ccc(F)cc2)c(O)c1C=NCc1cccnc1 returned MARV entry inh inactive, Pf growth 48h inconclusive, CHX counter inactive, Shiga inhibitor inactive, Pf growth 96h inactive and Lassa entry inh inactive.
Screening N=c1c2c3c(sc2ncn1N)CCC3 returned Pf growth 48h inactive, CHX counter inactive, Shiga inhibitor inactive and Pf growth 96h inactive.
COCCC(=O)N1CCC(Oc2ccc(C(=O)NC3Cc4ccccc4C3)cc2)CC1 was read as MARV entry inh inconclusive, Pf growth 48h inconclusive, CHX counter inactive, Shiga inhibitor inactive, Pf growth 96h inconclusive and Lassa entry inh inactive.
`O=C(N/N=C/c1ccc(OCC(=O)N2CCCCC2)cc1)c1ccccc1O` gave MARV entry inh inactive, Pf growth 48h inactive, CHX counter inactive, Shiga inhibitor inactive, Pf growth 96h inactive and Lassa entry inh inactive.
CCOC(=O)C1=C(Nc2cccc(Cl)c2)OCC1=O was read as MARV entry inh inconclusive, Pf growth 48h inactive, CHX counter inactive, Shiga inhibitor inactive, Pf growth 96h 9.3µM and Lassa entry inh inactive.
`Cc1nn(-c2ccccc2)c2c1C(O)CC(C)(C)C2` (centres undefined) gave Pf growth 48h inactive, CHX counter inactive, Shiga inhibitor inactive and Pf growth 96h inactive.
`O=C(CN1C(=O)c2ccccc2S1(=O)=O)NCCSCc1ccccc1Cl` gave MARV entry inh inactive, Pf growth 48h inactive, CHX counter 12.7, Shiga inhibitor inactive, Pf growth 96h inactive and Lassa entry inh inactive.
For CC(C)CCNC(=O)CN1C(=O)CN=C(c2ccccc2)c2ccccc21 the results were MARV entry inh inactive, Pf growth 48h inconclusive, CHX counter inactive, Shiga inhibitor inactive, Pf growth 96h inconclusive and Lassa entry inh inactive.
CCc1ccccc1NC(=O)CCNS(=O)(=O)c1ccc2c(c1)CCC(=O)N2 was read as Pf growth 48h inactive, CHX counter inactive, Shiga inhibitor inactive and Pf growth 96h inconclusive.
For COc1ccc(-c2noc(N3CCC(C(=O)N4CCN(c5cccc(C)c5C)CC4)CC3)n2)cc1 the results were Lassa entry inh inactive.
Screening O=C(CNc1ccc(Br)cc1)Nc1ccc(S(=O)(=O)N2CCCC2)cc1 returned MARV entry inh inconclusive, Pf growth 48h 9.28µM, Pf growth 96h 11.7µM and Lassa entry inh inactive.
Screening CCNC(=S)NC1CC2CCCC(C1)N2CCc1ccccc1 (centres undefined) returned Pf growth 48h inconclusive, CHX counter inactive, Shiga inhibitor inactive and Pf growth 96h 8.3µM.
Screening COc1cccc(C(=O)/C=C/c2ccc(SC)cc2)c1 returned MARV entry inh inactive, Pf growth 48h inactive, CHX counter 49.1, Shiga inhibitor 79.9, Pf growth 96h inactive and Lassa entry inh inactive.
Screening CN(C)C(=S)Nc1ccc([N+](=O)[O-])cc1 returned MARV entry inh inactive, Pf growth 48h inactive, CHX counter inactive, Shiga inhibitor inactive, Pf growth 96h inactive and Lassa entry inh inactive.
For COc1ccc2c(c1)c(CC(=O)O)c(C)n2C(=O)c1ccc(Cl)cc1 the results were MARV entry inh inconclusive, Pf growth 48h inactive, CHX counter inactive, Shiga inhibitor inactive, Pf growth 96h inactive and Lassa entry inh inactive.
Screening N#C/C(=C/c1ccc(Cl)cc1)c1nc(-c2ccc(Br)cc2)cs1 returned Lassa entry inh inactive.
Screening Cc1nc2c(-c3ccccc3)c(C)[nH]n2c(=O)c1Cc1ccccc1 returned MARV entry inh inconclusive, Pf growth 48h 10.4µM, CHX counter inactive, Shiga inhibitor inactive, Pf growth 96h inactive and Lassa entry inh inactive.
`CC(C)c1ccc(C2(O)C(=O)Nc3cc(Br)ccc32)c(O)c1` (centres undefined) gave MARV entry inh inactive, Pf growth 48h 13µM, CHX counter inactive, Shiga inhibitor inactive, Pf growth 96h 13µM and Lassa entry inh inactive.
Screening Cc1cc(NC(=O)CCl)no1 returned MARV entry inh inconclusive, Pf growth 48h 2.9µM, CHX counter inactive, Shiga inhibitor inactive, Pf growth 96h inactive and Lassa entry inh inconclusive.
Screening COc1ccc(C(=O)NC2CCCCC2)cc1OC1CCN(C(C)C)CC1 returned MARV entry inh inconclusive, Pf growth 48h inconclusive, CHX counter inactive, Shiga inhibitor inactive, Pf growth 96h 6.6µM and Lassa entry inh inactive.
`Cc1ccc(N(CC(=O)N2CCCCCC2)S(C)(=O)=O)cc1Cl` gave Pf growth 48h inactive, CHX counter inactive and Pf growth 96h 7.4µM.
`CCOC(=O)C(Cc1ccccc1)NC(=O)Cn1nnc(-c2ccc(SC)cc2)n1` (centres undefined) gave MARV entry inh inconclusive, Pf growth 48h inactive, CHX counter inactive, Shiga inhibitor inactive, Pf growth 96h inconclusive and Lassa entry inh inconclusive.
Screening Cc1ccc(S(=O)(=O)N2CCC[C@H]2C(=O)OCC(=O)c2ccc3c(c2)NC(=O)CO3)cc1 returned Pf growth 48h inactive, CHX counter inactive, Shiga inhibitor inactive and Pf growth 96h inactive.
